# Measurements from PubChem BioAssay AID504850 (National Center for Advancing Translational Sciences (NCATS), 2011).
# Among all 2,300 compounds or so, about 1,200 (52%) were called active. Roughly 34% stayed inconclusive and do not appear here. Calls come from the whole dose curve; as a rule, active = well fitted inhibition curve with a large enough effect; inconclusive = small, poorly fitted or top-dose-only effect, or effect the other way; inactive = no such curve, though single readings can be large or run the other way. So high a share suggests a set chosen from earlier hits. This is one part of the list. Square brackets hold non-standard residues; d marks the D form. Peptide text beside a SMILES is read from it. * marks the point of attachment. ξ: configuration not given here. ξF = NC(Cc1ccccc1)C(=O)O; Cbz = O=C(OCc1ccccc1)*
# Assay: Confirmation screen for delayed death inhibitors of the malarial parasite plastid, 48 hour incubation; note: nearly all actives have a fitted effect of over 65% in size
# Conditions: P. falciparum-infected erythrocytes, luciferase growth; series mostly up to 28.7 µM; activity change, negative = inhibition: at the top concentration
# In short: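 Single-generation (48 h, 37 C) exposure of integrated firefly luciferase-reporter P. falciparum in red cells, 0.1% parasitemia at 2% hematocrit, Albumax-supplemented RPMI. Falling luciferase signal marks parasite growth inhibition.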
# % is set by controls: 0 for no effect and ±100 for the full control effect; potency is the fitted concentration of half-maximal effect.
Structure (SMILES),Potency,"activity change, negative = inhibition"
O=C(Oc1nsnc1N1CCCCC1)N1CCOCC1,12.6 µM (active),
C[C@H]1CN=C2N(CCNC(=O)CCC3CCCCC3)[C@H](Cc3ccc(O)cc3)CN21,11.2 µM (active),
CC1CCC(NC(=O)CN(C)S(=O)(=O)c2ccc3c(c2)c(=O)n(C)c(=O)n3C)CC1 (configuration not stated),10 µM (active),
CCOC(=O)[C@H]1[C@H]2COc3cc(OC)ccc3[C@@H]2N2C(=O)N(c3ccc(Cl)cc3)C(=O)[C@@]12C,12.6 µM (active),
Cc1[nH]c(=O)c(C(=O)/C=C/c2ccccc2)c2c1CCCC2,6.31 µM (active),
COc1cc(-c2ccc(NC(=O)NC3CC3)c(OC)c2)ccc1NC(=O)NC1CC1,12.6 µM (active),
CCOc1cccc2sc(NC(=O)CCS(=O)(=O)c3ccccc3)nc12,11.2 µM (active),
Cc1ccc(S(=O)(=O)N(CC(=O)NCc2ccco2)c2ccccc2C)cc1,12.6 µM (active),
C/C(=C\C(=O)c1ccncc1)Nc1ccccc1O,14.1 µM (active),
O=C(CSc1nc2ccccc2c(=O)n1Cc1ccc(C(=O)NC2CC2)cc1)NCc1ccco1,14.1 µM (active),
O=C(Nn1c(-c2ccccc2)nc2ccccc2c1=O)c1ccco1,,-5.45% (inactive)
CCN(CC)CCNC(=O)c1ccc(NC(=O)c2ccccc2-c2ccc(C(F)(F)F)cc2)cc1,12.6 µM (active),
O=C(c1[nH]ncc1-c1cccc(Br)c1)C1CO1 (configuration not stated),12.6 µM (active),
Cc1ccc2cc3cc(C(=O)NCCCN4CCCC4=O)oc3nc2c1,3.16 µM (active),
CN(C)c1cc[n+](CC(=O)Nc2ccc(OC(F)F)cc2)cc1,2.82 µM (active),
Cc1onc(-c2ccccc2Cl)c1C(=O)N1CC(C)CC(C)C1 (configuration not stated),,-22.2% (inactive)
O=C(CNC(=O)c1cccc(F)c1)N/N=C/c1ccc([N+](=O)[O-])s1,11.2 µM (active),
Cc1ccc(S(=O)(=O)N2CCN(c3ccc(C(=O)N4CCOCC4)cc3[N+](=O)[O-])CC2)cc1,7.08 µM (active),
O=C(COC(=O)c1ccc(O)cc1O)Nc1ccc2ccccc2c1,,34.1% (inactive)
O=C(CCl)Nc1cccc(S(=O)(=O)NC2=NCCC2)c1,1.26 µM (active),
COc1cc(/C=C/C(=O)c2ccc(NS(=O)(=O)c3ccc(C)cc3)cc2)ccc1OC(F)F,12.6 µM (active),
COc1ccc(C2CC(=O)C3=C(C2)Nc2ccccc2NC3c2coc3ccccc3c2=O)cc1OC (configuration not stated),1.26 µM (active),
CC[n+]1ccc(/C=C/c2c[nH]c3ccccc23)cc1,0.355 µM (active),

Structure (SMILES),Potency,"activity change, negative = inhibition"
CCNc1ccc(Br)cc(C(=O)/C=C/c2c(Cl)cccc2Cl)c1=O,10 µM (active),
COc1ccc(Cl)cc1/C=C/c1ccc2cccc(O)c2n1,6.31 µM (active),
Cn1c(=O)c(=O)n(C)c2cc(N3CCCCC3)c(NS(=O)(=O)c3ccc(Br)cc3)cc21,11.2 µM (active),
CC(C)(C(=O)N[C@H](CO)c1ccccc1)C(=O)N[C@H](CO)c1ccccc1,,-2.48% (inactive)
Fc1ccc(Nc2nc(N3CCOCC3)nc(N3CCOCC3)n2)cc1,14.1 µM (active),
CCc1ccc(Nc2n[n+](-c3ccccc3)c(-c3cccc(Cl)c3Cl)s2)cc1,3.16 µM (active),
Nc1nc(N)nc(-c2cc([N+](=O)[O-])ccc2O)n1,,-11.4% (inactive)
Cc1c(CN2CCC(CO)(CCOc3ccccc3)CC2)[nH]c2ccc(Cl)cc12,7.08 µM (active),
O=C(NC12CC3CC(CC(C3)C1)C2)c1ccc([N+](=O)[O-])o1,6.31 µM (active),
CCC1CCCCN1CCCNC(=O)Cn1c(=O)c2cccn2c2cccnc21 (configuration not stated),,-8.96% (inactive)
Cc1ccc(NC(=O)c2cc(C(C)(C)C)nn2Cc2ccccc2)cc1,11.2 µM (active),
Cc1ccc(-c2csc3nc[nH]c(=O)c23)cc1,,-1.08% (inactive)
COc1ccc(Cl)cc1NC(=O)C(C)NC(c1ccccc1)c1ccccc1 (configuration not stated),8.91 µM (active),
O=C(NCc1ccc(F)cc1)C1CCN(S(=O)(=O)c2ccc(Br)s2)CC1,12.6 µM (active),
CCCCN(CCCNC(=O)C1CCN(C(=O)c2cc3sccc3n2C)CC1)Cc1ccccc1,5.62 µM (active),
CC(C)/C=C/CN1CCN(CCCc2ccccc2)C(CCO)C1 (configuration not stated),12.6 µM (active),
Cc1ccc(OCC(=O)Nn2cnnc2)c(Br)c1,,2.15% (inactive)
COC(=O)c1cn(C)c2ccc(S(=O)(=O)N3CCCC3)cc2c1=O,,-9.9% (inactive)
CC1S/C(=N/N=C/c2ccco2)N(Cc2ccccc2)C1=O (configuration not stated),,-10.7% (inactive)
O=C(CCl)Nc1cccc(Oc2cnccn2)c1,4.47 µM (active),
CCOC(=O)CNC(=O)C(Cc1ccccc1)NC(=O)OCc1ccccc1 (configuration not stated) (Cbz-[ξF]-Gly-OEt),,-0.99% (inactive)
Cc1cc(C(C)(C)C)cc(C)c1CCNC(=O)c1c(C)noc1C,12.6 µM (active),
Cc1ccc(-n2c(Cl)c(Cl)nc(Cl)c2=O)cc1,12.6 µM (active),

Structure (SMILES),Potency,"activity change, negative = inhibition"
COc1ccc(CCNC(=O)/C(=C/c2cccnc2)NC(=O)c2ccccc2)cc1OC,12.6 µM (active),
O=C(Nc1ccc(Cl)cc1)c1ccc(CN2CCc3ccccc3C2)cc1,14.1 µM (active),
Cc1ccc(C)c(-c2cc(C(=O)Nc3nccs3)c3ccccc3n2)c1,4.47 µM (active),
Cc1cc2c(c(=O)n1Cc1ccco1)C(c1cccnc1)C(C#N)=C(N)O2 (configuration not stated),,-11.5% (inactive)
CC(=O)Nc1cccc(C(=O)/C=C/c2ccc(C)cc2)c1,15.8 µM (active),
Cc1ccc(C(=O)NNc2c3ccccc3nc3ccccc23)cc1,15.8 µM (active),
COc1ccccc1N(Cc1ccccc1)S(=O)(=O)c1cccc(C(=O)Nc2ccccn2)c1,8.91 µM (active),
Cc1ccsc1/C=N/NC(=O)c1nnn(-c2nonc2N)c1-c1ccc2c(c1)OCO2,1.26 µM (active),
O=C(c1ccc(Br)cc1)C(CN1CCOCC1)c1ccccc1 (configuration not stated),7.08 µM (active),
C=CCNC(=O)c1onc(CSc2cc(C)cc(C)c2)c1C(=O)O,,-17.8% (inactive)
CC(C)N(c1ccccc1)c1ccc(NC(=O)CCl)cc1,11.2 µM (active),
COc1cccc(/C=C2\SC(N3CCCC(C)C3)=NC2=O)c1OC (configuration not stated),12.6 µM (active),
COc1ccccc1-c1cc(C(=O)N/N=C/c2ccc(C)s2)c2ccccc2n1,5.62 µM (active),
OC1(c2cccs2)CN(c2ccc(Cl)cc2)C2=[N+]1CCCC2 (configuration not stated),10 µM (active),
CC(C)(C)c1ccc(C(O)CCCN2CCC(C(O)(c3ccccc3)c3ccccc3)CC2)cc1 (configuration not stated),12.6 µM (active),
Cc1cc(C)n(CC(O)COc2ccccc2)n1 (configuration not stated),2 µM (active),
CCOc1ccccc1C(=O)NCC(=O)NCCc1ccc(S(N)(=O)=O)cc1,,-5.73% (inactive)
O=C(N/N=C/c1ccccn1)c1cc([N+](=O)[O-])cc([N+](=O)[O-])c1,10 µM (active),
COc1ccc(-c2cc(-c3ccccc3)nc(SCC(=O)Nc3nccs3)c2C#N)cc1,2.24 µM (active),
Cc1cccc(C)c1NC(=O)CCCn1nc(C)c2c(C)n(-c3ccccc3)nc2c1=O,12.6 µM (active),
O=C(C1=C[C@@H](c2csc3ccccc23)C[C@@H](OCCCCO)O1)N1CCN(Cc2ccc3c(c2)OCO3)CC1,10 µM (active),
COc1ccc2c(c1OC)C(=O)N1N=C(c3ccccc3)CC21 (configuration not stated),5.01 µM (active),
CC1CCCC(NC(=O)c2cc(-c3ccncc3)nc3ccccc23)C1C (configuration not stated),11.2 µM (active),

Structure (SMILES),Potency,"activity change, negative = inhibition"
Cc1cnc(CNC(=O)c2ccc3oc(Cc4ccccc4)nc3c2)[nH]1,15.8 µM (active),
COc1ccccc1NC(=O)c1ccc(S(=O)(=O)NCc2ccco2)cc1,,-9.3% (inactive)
Fc1cc2nc(-c3ccncc3)[nH]c2cc1F,10 µM (active),
CC(SC#N)C(=O)C12CC3CC(CC(C3)C1)C2 (configuration not stated),8.91 µM (active),
COc1ccc(C(=O)NC(=S)N(C)C2CCCCC2)cc1,,-90.4% (inactive)
O=C(Nc1ccccc1C(=O)Nc1ccccc1C(=O)O)c1ccccc1,,-29.2% (inactive)
Cc1c(OCC(=O)NCc2cccnc2)ccc2c3c(c(=O)oc12)CCC3,,-10.9% (inactive)
COc1ccc2[nH]c3c(c2c1)CCN1C(=O)N([C@@H](C)C(=O)NCCc2ccc(F)cc2)C(=O)[C@]31C,12.6 µM (active),
CC(C)c1cc(NC(=O)CCl)on1,10 µM (active),
COc1ccc(C#Cc2ccc3c(=O)c4ccccc4n(C)c3c2)cc1,10 µM (active),
Cc1ccc(C)c(/C=C/C(=O)c2ccccc(=O)c2O)c1,14.1 µM (active),
COC(=O)c1cc(NC(=O)CN2CCc3cc4c(cc3C2)OCCCO4)cc(C(=O)OC)c1,12.6 µM (active),
COc1ccc(CC(=O)NNC(=O)CN(C)S(=O)(=O)c2ccc(Cl)cc2)cc1OC,,-28.2% (inactive)
CCc1ccc(NC(=O)CSc2nc3n[nH]c(C)c3c(=N)n2-c2cccc(OC)c2)cc1,5.62 µM (active),
Cc1ccc(Nc2cc(C)nc3ccc(C)cc23)cc1,10 µM (active),
CSc1ccccc1OCc1cc(C(=O)N(C)CCc2c(C)n[nH]c2C)no1,12.6 µM (active),
CC(=O)c1ccc(NC(=O)C2Cc3ccccc3CN2C(=O)c2ccccc2)cc1 (configuration not stated),14.1 µM (active),
Cc1ccc(S(=O)(=O)N(Cc2ccccc2)C(C)C)cc1,,-11.4% (inactive)
COC(=O)C1=C(C)Nc2ncnn2C1c1ccccn1 (configuration not stated),,-2.2% (inactive)
Clc1cccc(OCCCCCN2CCOCC2)c1,,-3.47% (inactive)
CCCCN(CCCC)CC(O)c1cc(Cl)cc2c1-c1ccc(Cl)cc1/C2=C/c1ccc(Cl)cc1 (configuration not stated),0.0562 µM (active),
C=C1c2c(Cl)ccc(O)c2C(O)=C2C(=O)[C@]3(O)C(O)=C(C(N)=O)C(=O)[C@@H](N(C)C)[C@@H]3[C@@H](O)C12 (some centres not stated),3.98 µM (active),
Cc1c(OCC(=O)NCC(O)c2ccccc2)ccc2c3c(c(=O)oc12)CCC3 (configuration not stated),14.1 µM (active),
